The values below come from PubChem BioAssay (NCI).

Where “and” joins values, the source holds several entries; their conditions need not be identical. Equal entries are not always repeated. The panel holds about 83,000 compounds, 20% with a hit somewhere; the sample as a whole holds those more often.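 Step 1: grow cells in 96-well plates. Step 2: add test compound at a single concentration. Step 3: incubate 48 h. Step 4: record percent growth.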 Calls of active or inactive are those of the source. How the source made its calls: active means growth percent below 10; inactive means the rest.

The test system of the assay is MDA-MB-435 melanoma. The assay can be described thus: NCI-60 one-dose screen, 48 h (100 = growth as untreated, 0 = no growth, -100 = all killed). The conditions noted are these: 10 µM unless noted.
`CN1CCN(Cc2ccc(NC(=O)c3cccc(C#Cc4c(N)ncc5ccc(F)cc45)c3)cc2C(F)(F)F)CC1`: the growth was -95.9% (active).
For the compound `O=S(=O)(Nc1cc(Sc2cccc3cccnc23)c(O)c2ccccc12)c1ccc(F)cc1`, the growth was 7.68% (active).
Next, `CCOC(=O)c1cc2c(n1Cc1cc(OC)cc(OC)c1Br)-c1nc(NC(C)=O)sc1CCC2`: 83.9% (inactive).
Next, `C#Cc1cc(C(=O)Nc2ccc(CN3CCN(C)CC3)c(C(F)(F)F)c2)ccc1C`: 28.1% (inactive); `O=c1cc(N/N=C/c2ccc(F)cc2)c2cc(Cl)ccc2[nH]1`: 78.6% (inactive).
For `COc1ccc(Nc2nn3c(SCC(=O)c4ccc(C)cc4)nnc3s2)cc1` the value was 105% (inactive); for `Nc1ccccc1SC(CC(=O)c1ccccc1)c1ccc([N+](=O)[O-])cc1` (stereo not drawn), 101% (inactive) and 87.2% (inactive); for `O=C1/C(=C/c2ccc(-c3cccc(C(F)(F)F)c3)o2)SC(=S)N1CCc1ccc(O)cc1`, 52.6% (inactive).
As for `COc1cc2c(cc1OCCCOC1=C=C=C(c3ccc4c(c3)c3cc(-c5ccc(OCCCOc6cc7c(cc6OC)C(=O)N6CCC[C@H]6C=N7)cc5)ccc3n4S(=O)(=O)c3ccc(C)cc3)C=C1)N=C[C@@H]1CCCN1C2=O`, the growth was 44.5% (inactive).
For `CN1CCN(Cc2ccc(NC(=O)c3nc4ccc5[nH]ncc5c4c4c3CCCC4)cc2C(F)(F)F)CC1` the value was -82.6% (active).
For `CCOC(=O)n1cc(-c2nonc2-c2cn(C)c3ccc(OC)cc23)c2cc(F)ccc21` the value was 85.7% (inactive); for `CCOc1ccccc1NC(=O)c1cc2ccccc2cc1O`, 49.4% (inactive); for `C=C(CN1CC=CCC1)[C@@H]1CC[C@]2(COC(C)=O)CC[C@]3(C)[C@H](CC[C@@H]4[C@@]5(C)CC[C@H](O)C(C)(C)[C@@H]5CC[C@]43C)[C@@H]12`, 99.2% (inactive).
Next, `Cc1c(O)c(O)cc2c3c(oc12)CC(c1ccc2c(c1)OCO2)CC3=O` (stereo not drawn): 105% (inactive).
For the compound `O=c1c2c([nH]c3ccccc13)CCCC2`, the growth is 103% (inactive) and -56.9% (active).
For `Clc1ccc(/C=N\N2CCCCCC2)cc1` the value was 86.8% (inactive) and 96.3% (inactive).
Next, `CCOC(=O)c1nc2c3ccccc3cnn2c1C(=O)c1ccc(OC)cc1`: 107% (inactive); `COc1ccc(-c2nn3c(-c4cc(F)c(Cl)cc4Cl)nnc3s2)cc1`: 3.5% (active); `O=C1C(=C(O)c2ccccc2)C(=O)c2ccccc21`: 103% (inactive).
Next, `O=C(Nc1ccccc1C(=O)N/N=C(\c1ccccc1)c1ccccn1)c1ccccc1`: 27.7% (inactive); `COc1cc(-c2[nH]ncc2Nc2ccc(Cl)cc2)cc(OC)c1OC`: 55.5% (inactive).
For `O=C([C@H]1C[C@H]1c1ccc(S(F)(F)(F)(F)F)cc1)N1CCN(c2cc(Cl)ccc2C(F)(F)F)CC1`, the growth was 102% (inactive).
Next, `Clc1ccc2c(NCCN3CCN(c4ccnc(N5CCCC5)n4)CC3)ccnc2c1`: 15.2% (inactive); `Cn1c(=O)c2c(nc(Nc3cc(=O)[nH]c(=O)[nH]3)n2Cc2ccccc2)n(C)c1=O`: -73% (active); `Cc1ccc(S(=O)(=O)OC[C@@]2(C)CC[C@]3(C)CC[C@]4(C)C(=CC[C@@H]5[C@@]6(C)CCCNC(C)(C)[C@@H]6CC[C@]54C)[C@@H]3C2)cc1`: -89.9% (active).
For `Cc1nc(-n2[nH]c(=O)ccc2=O)sc1N=Nc1ccccc1` the value was 102% (inactive); for `CCCCC#Cc1c(/C=C(\CCCC)SCC)n(C)c(=O)[nH]c1=O`, 104% (inactive).
Next, `O=C(CCN1CCOCC1)Nc1cccc(-n2cc(-c3ccncc3)c(-c3ccc(Cl)c(O)c3)n2)c1`: -64.1% (active); `CCOC(=O)c1cnn(CC(O)CC)c1NC(=O)NCc1ccccc1C(F)(F)F` (stereo not drawn): 105% (inactive).
With `O=C(Nc1cc(C(F)(F)F)cc(C(F)(F)F)c1)c1cc(Cl)ccc1O`, the growth is -21.2% (active) and -8.57% (active).
Turning to `O=C(N/N=C/c1ccc(O)cc1O)c1cccc(Nc2ccnc(C(F)(F)F)c2)c1`, the growth was 41% (inactive).
For `O=S(=O)(Nc1ccc(F)cc1)c1ccc(-c2cnc(C3CC3)o2)cc1` the value was -10.3% (active); for `Nn1c(-c2ccc(Cl)cc2)nc2c(-c3ccc(Cl)cc3)nc3ccc(Cl)cc3c2c1=O`, 37.4% (inactive).
Next, `COc1ccc2c(c1)oc1c(C)c3c(c(C)c12)C(=O)N(Nc1ccccc1)C3=O`: 104% (inactive); `Cc1cnc(C(=O)NNc2nc3sc4c(c3c(=O)[nH]2)C(C)CCC4)cn1` (stereo not drawn): 31.4% (inactive).
Next, `COC(=O)c1nc(-c2ccc(C)cc2)oc1Sc1ccc(C)cc1`: 103% (inactive); `O=C1OCC2=C1C(c1cccc(C(F)(F)F)c1)c1cc3c(cc1N2CCO)OCCO3` (stereo not drawn): -41.1% (active).
For the compound `C=C(CNCCc1ccc(O)cc1)[C@@H]1CC[C@]2(CO)CC[C@]3(C)[C@H](CC[C@@H]4[C@@]5(C)CCC(NCCc6ccc(O)cc6)C(C)(C)[C@@H]5CC[C@]43C)[C@@H]12` (stereo partly drawn), the growth is -89.9% (active).
